The full ranking holds about 110,000 compounds; the median of “z-score” is about -0.1, and the highest 2% start at about 2. Shown is part of a subset that was picked to be rich in the highest values. Activity calls are given as the source filed them.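 How the source made its calls: active means z-score in the third read window above 3 or below -3; inactive means the rest.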
Target: Metabotropic glutamate receptor 8 (Rattus norvegicus) (UniProt P70579)
Assay: mGluR8 Gi/Go-coupled signaling modulation – cell-based, rat, thallium flux, HTS, primary screen (AID 488969)
Details: HEK293 rat mGluR8, GIRK (G protein-gated inwardly rectifying potassium channel) thallium flux, FluoZin2; at 10 µM; stronger effect = higher value; submaximal glutamate (EC20) added with thallium

Chain of Metabotropic glutamate receptor 8 (Rattus norvegicus) (P70579 whole entry, looked up): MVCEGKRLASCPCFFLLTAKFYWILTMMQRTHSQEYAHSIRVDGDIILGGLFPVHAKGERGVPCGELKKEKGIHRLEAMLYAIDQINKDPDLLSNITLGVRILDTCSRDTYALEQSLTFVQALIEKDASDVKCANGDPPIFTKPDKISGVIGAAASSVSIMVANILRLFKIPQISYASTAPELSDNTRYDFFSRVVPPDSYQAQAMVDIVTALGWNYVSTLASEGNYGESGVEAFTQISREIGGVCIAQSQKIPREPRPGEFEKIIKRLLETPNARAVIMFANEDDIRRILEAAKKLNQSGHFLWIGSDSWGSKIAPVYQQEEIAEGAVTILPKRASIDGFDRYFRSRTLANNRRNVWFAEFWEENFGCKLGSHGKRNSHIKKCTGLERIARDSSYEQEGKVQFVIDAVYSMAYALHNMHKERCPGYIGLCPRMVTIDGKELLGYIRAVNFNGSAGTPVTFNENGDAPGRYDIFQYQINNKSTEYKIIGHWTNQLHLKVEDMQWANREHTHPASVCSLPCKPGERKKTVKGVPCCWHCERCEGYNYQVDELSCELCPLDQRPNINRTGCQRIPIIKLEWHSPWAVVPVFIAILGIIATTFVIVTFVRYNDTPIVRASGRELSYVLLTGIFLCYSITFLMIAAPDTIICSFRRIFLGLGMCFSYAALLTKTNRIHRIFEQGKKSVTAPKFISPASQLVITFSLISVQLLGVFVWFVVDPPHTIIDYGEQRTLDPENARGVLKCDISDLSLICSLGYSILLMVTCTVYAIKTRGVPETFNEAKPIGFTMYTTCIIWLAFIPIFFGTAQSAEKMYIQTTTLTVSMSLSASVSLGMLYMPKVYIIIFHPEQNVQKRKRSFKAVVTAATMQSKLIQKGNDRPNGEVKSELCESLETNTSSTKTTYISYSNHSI

Row | SMILES | z-score
1 | COc1ccccc1CNCc1ccc(OC)c(OC)c1OC | 2.07
2 | Brc1ccc(-c2csc(-c3ccncc3)n2)cc1 | 0.161
3 | Cc1ccc(C(=O)NC(=S)Nc2ccccc2N2CCCC2)cc1[N+](=O)[O-] | 0.134
4 | O=C(OCCN1C(=O)c2cccc3c(N4CCOCC4)ccc(c23)C1=O)c1cc(Cl)cc(Cl)c1 | 5.23 (active)
5 | CCCCC(=O)Nc1nn(CCC)c2nc3ccccc3cc12 | -1.22
6 | CCOC(=O)CSc1cc(CS(=O)c2ccc(Cl)cc2)nc(-c2ccccc2)n1 (configuration not stated) | 0.0352
7 | CC(C)NC(=O)NC(=O)COc1ccc(Br)cc1Br | -0.136
8 | CN(c1cccc(NC(=O)c2ccccc2N(C)S(=O)(=O)c2ccccc2)c1)S(C)(=O)=O | -0.199
9 | COC(=O)c1ccc(CSc2nc3c(cnn3-c3ccccc3)c(=O)[nH]2)o1 | -0.686
10 | Cc1cccc(C)c1-n1c(C)cc(/C=C2\NC(=O)NC2=O)c1C | -0.96
11 | Cc1cc(/C=N\NC(=O)CC(=O)NC2CCCCC2)c(C)n1-c1cccc(Cl)c1Cl | -0.438
12 | Cc1cc(=O)oc(C)c1C(=O)OCC(=O)c1ccc2ccccc2c1 | -0.249
13 | Cc1nc2ccccc2nc1OCC(=O)N1CCN(c2ccccc2)CC1 | -0.273
14 | Nc1cc2c(cc1C(=O)c1ccccc1)OCCO2 | 0.199
15 | Cc1cccc(C(=O)Nc2ccccc2C(=O)OCC(=O)Nc2ccc(C#N)cc2)c1 | 2.11
16 | CCOC(=O)c1ccc(NC(=O)c2ccc(NC(=O)c3ccccc3)cc2)cc1 | -0.341

Row | SMILES | z-score
17 | O=C(CC(c1ccco1)C1CCCCC1=O)c1ccccc1 (configuration not stated) | -0.656
18 | COc1ccccc1C(OC(=O)c1cccs1)C(=O)NCC1CCCO1 (configuration not stated) | -0.383
19 | CN(C)c1nc(-c2ccccc2)nnc1C(F)(F)F | -0.148
20 | CC(C)CC(=O)NC(=S)Nc1nc(-c2ccccc2)cs1 | 0.855
21 | COc1ccccc1/C=C/C=N/N1CCN(Cc2ccc(Cl)cc2)CC1 | -0.494
22 | Cc1ccc(C)c(NC(=S)NNC(=O)c2csc3c2CCCC3)c1 | 7.26 (active)
23 | CCN(CC)C(=O)c1cnn(-c2ccccc2)c1NC(=O)c1cccs1 | -0.27
24 | CC(=O)Nc1ccc(SCC(=O)c2cc(C)n(-c3ccccc3)c2C)cc1 | 0.162
25 | CN1/C(=C\C(=S)NC(=O)c2ccccc2Cl)C(C)(C)c2ccccc21 | 0.0507
26 | Cc1ccc(/C=C/C2=NN(Cc3ccc(Cl)c(Cl)c3)C(=O)CC2)cc1 | -0.176
27 | Cc1nc(CN2CCOCC2)cc(=O)[nH]1 | 0.197
28 | CCOC(=O)C1CCCN(C(=O)c2cc3c(C)nc4ccccc4c3o2)C1 (configuration not stated) | -0.243
29 | C=CCNC(=O)c1ccc(Cl)cc1Cl | 0.206
30 | CN=c1scc(C)n1/N=C/c1ccc(O)cc1O | 0.0453
31 | CCC(=O)NC(=S)Nc1ccc(Cl)cn1 | 0.168
32 | CC1CCC2(CC1)C(Nc1cccc(Cl)c1)=NC(=S)N2CC#N (configuration not stated) | 2.23

Reference: PubChem BioAssay AID488969 (Vanderbilt High Throughput Screening Facility, 2010)
